Hit rate of the full screen: of about 2,200 compounds, about 530 (24%) were called active. A selection follows. Potency and affinity values are given separately. Unmarked numbers belong to inactive results.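 Rule for the calls: active = inhibition above a set limit at one or more concentrations of the dose series; inactive = inhibition under that limit at every dose.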

The term inhibition denotes the relative decrease from the control value, in per cent.

This assay in a line: nmpC-GFP reporter counter-screen in S. Typhimurium, dose response, counter-screen for PhoP regulon inhibitor project, Salmonella Typhimurium, GFP fluorescence (AID 2401).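 Note: S. typhimurium with Mg-insensitive nmpC-GFP reporter grown at 10 µM Mg2+; drop in reporter fluorescence reflects general culture growth inhibition.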 The following applies: 4 h; series mostly up to 150 µM; inhibition: at the top concentration. Background: Counterscreens check selectivity or assay interference.
Take `CCOC(=O)C1CCCN(S(=O)(=O)c2ccc(Br)c(OC)c2)C1` (stereo not given): the “inhibition” value is 0.83%.
With `O=C(c1ccc2nc(N3CCOCC3)sc2c1)N1CCC(Cc2ccccc2)CC1`, the “inhibition” value was -16.1%.
The same measure for `O=C(CCc1ccccc1)Nc1nc2ccc(S(=O)(=O)N3CCOCC3)cc2s1`: 25.6%; for `CN1CCN(S(=O)(=O)c2ccc(-c3ccccc3)cc2)CC1`: -28.3%.
Take `CCC1C2CN(C(C)=O)CC=C2C(C#N)=C(N)C1(C#N)C#N` (stereo not given): the “inhibition” value is 3.63%.
In the case of `Cc1cc(NCCN2CCOCC2)n2ncc(-c3ccccc3)c2n1` it was -15.6%; in that of `CN(C)CCNc1nc(-c2ccccc2)nnc1C(F)(F)F`, -3.73%.
The same measure for `Nc1c(-c2ccccc2Cl)cnn1-c1cccc([N+](=O)[O-])c1`: -8.16%.
Take `N#Cc1ccc(C(c2nnnn2CCc2ccccc2)N2CCCCCC2)cc1` (stereo not given): the “inhibition” value is -1.07%.
As for `NC(=O)c1ccccc1NC(=O)/C=C/C(=O)O`, the “inhibition” value is -8.68%.
In the case of `O=C(Cc1cccs1)Nc1nc2c(s1)CCCC2`, the “inhibition” value is -24.8%.
In the case of `COc1ccc([N+](=O)[O-])cc1N(CC(O)Cn1nnc2ccccc21)S(=O)(=O)c1ccc(C)cc1` (stereo not given) it was -42.2%.
For `Cc1cccc(NC(=O)c2ccc(Cn3cc(C(F)(F)F)ccc3=O)cc2)c1`, the “inhibition” value was 7.69%.
In the case of `O=C(O)/C=C/C(=O)Nc1cccc(C(F)(F)F)c1` it was -19.4%; in that of `NS(=O)(=O)c1ccc(Nc2nc(-c3ccc(O)cc3)cs2)cc1`, -18.4%.
`COCc1cc(C)nc(N2CCc3ccccc32)c1C#N`: the “inhibition” value was -22.8%.
Consider `O=C(CSc1nnc(Cc2ccccc2)o1)NCCc1ccccc1`, for which the “inhibition” value is -24.4%.
The same measure for `CCn1c(=N)n(CC(O)c2ccccc2)c2ccccc21` (stereo not given): -16%.
In the case of `Cc1ccccc1OCCCCCn1ccnc1`, the “inhibition” value is -17%.
The same measure for `COc1ccc(C(=O)NCCC2=CCCCC2)cc1OC`: 5.91%.
Consider `C1=C(CCNc2ncnc3c2[nH]c2ccccc23)CCCC1`, for which the “inhibition” value is 26.4%.
The same measure for `Cc1nc2ccccc2c(=O)n1/N=C/c1ccc(N(C)C)cc1`: -15.2%; for `COc1cccc(Nc2nc(-c3sc(NC(=O)c4ccco4)nc3C)cs2)c1`: 25.7%; for `O=C(NCCNS(=O)(=O)c1cccc(C(F)(F)F)c1)c1cc(OCC(F)(F)F)ccc1OCC(F)(F)F`: -2.55%.
In the case of `CCOC(=O)C1CCCN(C(=O)Cc2ccc(Cl)cc2)C1` (stereo not given) it was -20.2%.
For the molecule `NC(=NCc1ccc2c(c1)OCO2)NC(=O)c1ccccc1`, the “inhibition” value is 36.3%.
The same measure for `COc1ccc(-c2nc3ncccc3n2O)cc1`: -18.4%.
For `O=C(CSc1nccc(=O)[nH]1)N1c2ccccc2CCc2ccccc21`, the “inhibition” value is 1.74%.
Consider `O=C(CSC1CC(=O)N(CCc2ccccc2)C1=O)Nc1cccc(Cl)c1` (stereo not given), for which the “inhibition” value is 9.92%.
The same measure for `COc1ccc(NC2=NC3(CCCCC3)N=C(N)N2)cc1`: -8.53%; for `CC(C)c1ccc(NC(=O)Nc2cc3sccc3n2C)cc1`: 22.1%; for `CCOC(=O)C1CCCN(C(=O)c2sc3nc(C)nc(N4CCOCC4)c3c2C)C1` (stereo not given): -24.6%.
The same measure for `CCn1c(Cc2ccccc2)nnc1SCC(=O)Nc1nc(C)c(C)s1`: -12.1%; for `OC1(c2cccc(C(F)(F)F)c2)CCN(c2ncnc3c2[nH]c2ccccc23)CC1`: 15.2%; for `Cc1ccc(Oc2nnc(-c3ccccc3)c3ccccc23)cc1`: 3.31%.
The same measure for `NC(=O)c1oc2ccccc2c1NC(=O)CN1CCCCC1`: -2.53%.
Take `O=C(CN1CCCc2ccccc21)N/N=C/c1c(O)ccc2ccccc12`: the “inhibition” value was 38.1%.
On to `Nc1ccc(S(=O)(=O)Nc2ccc(Cl)nn2)cc1`, for which the “inhibition” value is 15.9%.
Turning to `O=C(Nc1cccc(-c2cn3cccnc3n2)c1)c1ccco1`, the “inhibition” value was -21.2%.
The same measure for `CCOCCCNC(=S)Nc1cc(C)cc(C)c1`: -3.38%.
Regarding `O=C(CCNS(=O)(=O)c1cccc2nsnc12)Nc1ccc2c(c1)OCCO2`, the “inhibition” value is -13.2%.
Take `c1ccc(COc2cccc(CN3CCN(c4ccccn4)CC3)c2)cc1`: the “inhibition” value was -21.9%.
The same measure for `O=c1[nH]c(CN2CCCCC2)nc2ccccc12`: -18.8%; for `c1cncc(-c2nc(N3CCOCC3)c3ccccc3n2)c1`: -13.2%.
As to `Cc1cc(C(C)c2ccccc2)c(O)c(CN2CCOCC2)c1C` (stereo not given), the “inhibition” value was 16.5%.
The same measure for `CC1(C)CC(=O)C(/C=N/c2ncccc2C(=O)O)=C(O)C1`: -7.77%; for `CCOC(=O)c1ccc(NC(=O)Nc2cc(C)on2)cc1`: -22.6%.
The same measure for `COc1ccc(NC2=NC(=S)N(c3cccc(C)c3)C23CCCCC3)cc1`: -30.8%; for `CN(C)c1ccc(Nc2nc(-c3cccnc3)cs2)cc1`: 31%.
The same measure for `CCC(CC)NC(=O)COC(=O)c1ccc(OCC(=O)Nc2ccccc2OC)c(OC)c1`: -12.6%; for `O=C(O)C1CCCN1S(=O)(=O)c1ccc2[nH]c(=O)c(=O)[nH]c2c1` (stereo not given): -21.6%; for `N=c1n(Cc2ccc(Cl)cc2)c2ccccc2n1CC(O)c1ccco1` (stereo not given): 38.9%.
Consider `N=c1n(CCO)c2ccccc2n1Cc1ccc(Cl)cc1`, for which the “inhibition” value was 10.3%.
In the case of `N#CCC1c2ccccc2CCN1C(=O)Nc1ccc(Cl)cc1` (stereo not given) it was -25.1%; in that of `N/C(=N\c1nc2ccccc2o1)NC(=O)c1ccccc1F`, -4.05%; in that of `Cn1c(-c2ccc(N)cc2)nc2ccccc21`, -13.6%.
Turning to `CCCCCOc1ccc(NC(=O)C(=O)NCCC2=CCCCC2)cc1`, the “inhibition” value was -29%.
As to `CN1/C(=C\C=N\NC(=O)c2ccccc2Br)C(C)(C)c2ccccc21`, the “inhibition” value is 9.45%.
The same measure for `CN1/C(=C/C2CC(=O)N(c3cccc4ccccc34)C2=O)C(C)(C)c2ccccc21` (stereo not given): 37.3%; for `C=CCNC(=O)c1ccc(N(C)S(=O)(=O)c2ccc(OC)cc2)cc1`: -4.35%.

These data come from PubChem BioAssay AID2401 (Southern Research Specialized Biocontainment Screening …, 2010).
